# Of roughly 8,800 targets only a part is listed; those with a hit were picked by preference. About 0.5% of all pairs of compound and target were hits. Values without a mark were called inactive.
# Tests used:
# Assay in all cases: log2 fold change, soluble protein after heating vs DMSO (PISA); higher = thermal stabilisation; K562 lysate, 10 uM; active = over 0.2 and 3.5 SD of the protein, either way, in both replicates (recomputed)
# lapatinib = compound: CS(=O)(=O)CCNCc1ccc(-c2ccc3ncnc(Nc4ccc(OCc5cccc(F)c5)c(Cl)c4)c3c2)o1 [lapatinib]
# Outline: (§1)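 Pellets of K562 cells were dounce-homogenised in PBS pH 7.4 with 1 mM MgCl2, and the crude extract was held at 1 mg/mL protein for a 30 min treatment with 10 μM compound. Aliquots were heated for 3 min over 48°C-58°C and pooled before NP-40 was added to 0.5% at 4°C. The supernatant from 21,000xg for 90 min was quantified by TMTpro 16plex LC-MS/MS with channel sums equalised. Values are reported from duplicates as log-two fold change in thermal stability relative to solvent controls.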
# pictilisib = compound: CS(=O)(=O)N1CCN(Cc2cc3nc(-c4cccc5[nH]ncc45)nc(N4CCOCC4)c3s2)CC1 [pictilisib]
# Outline: as §1
# crizotinib = compound: C[C@@H](Oc1cc(-c2cnn(C3CCNCC3)c2)cnc1N)c1c(Cl)ccc(F)c1Cl [crizotinib]
# Outline: as §1
# [1] = compound: C[C@H](C1=CC=C(C=C1)C(=O)NC2=C3C=CNC3=NC=C2)N
# Outline: as §1
# duvelisib = compound: C[C@H](Nc1ncnc2nc[nH]c12)c1cc2cccc(Cl)c2c(=O)n1-c1ccccc1 [duvelisib]
# Outline: as §1
# gandotinib = compound: Cc1cc(Nc2cc(CN3CCOCC3)c3nc(C)c(Cc4ccc(Cl)cc4F)n3n2)n[nH]1 [gandotinib]
# Outline: as §1
# doramapimod = compound: Cc1ccc(-n2nc(C(C)(C)C)cc2NC(=O)Nc2ccc(OCCN3CCOCC3)c3ccccc23)cc1 [doramapimod]
# Outline: as §1
# bafetinib = compound: Cc1ccc(NC(=O)c2ccc(CN3CC[C@H](N(C)C)C3)c(C(F)(F)F)c2)cc1Nc1nccc(-c2cncnc2)n1 [bafetinib]
# Outline: as §1
# [2] = compound: Cc1cccc(CC(=O)N2CCc3c2ccc(-c2cn(C)c4ncnc(N)c24)c3F)n1
# Outline: as §1
# nilotinib = compound: Cc1cn(-c2cc(NC(=O)c3ccc(C)c(Nc4nccc(-c5cccnc5)n4)c3)cc(C(F)(F)F)c2)cn1 [nilotinib]
# Outline: as §1
# [3] = compound: Cc1nc(Nc2n[nH]c3c2CN(C(=O)N[C@H](CN(C)C)c2ccccc2)C3(C)C)c2sccc2n1
# Outline: as §1
# dasatinib = compound: Cc1nc(Nc2ncc(C(=O)Nc3c(C)cccc3Cl)s2)cc(N2CCN(CCO)CC2)n1 [dasatinib]
# Outline: as §1
# [4] = compound: Cc1ncc(-c2ccnc(Nc3ccc(S(C)(=O)=O)cc3)n2)n1C(C)C
# Outline: as §1
# [5] = compound: Cn1cc(-c2ccc3c(c2)CCN3C(=O)Cc2cccc(C(F)(F)F)c2)c2c(N)ncnc21
# Outline: as §1
# quisinostat = compound: Cn1cc(CNCC2CCN(c3ncc(C(=O)NO)cn3)CC2)c2ccccc21 [quisinostat]
# Outline: as §1
# tipifarnib = compound: Cn1cncc1[C@@](N)(c1ccc(Cl)cc1)c1ccc2c(c1)c(-c1cccc(Cl)c1)cc(=O)n2C [tipifarnib]
# Outline: as §1
# [6] = compound: NC(=O)Nc1cc(-c2cccc(F)c2)sc1C(=O)N[C@H]1CCCNC1
# Outline: as §1
# [7] = compound: NC(=O)c1cnc(N[C@@H]2CCCC[C@@H]2N)nc1Nc1cccc(-n2nccn2)c1
# Outline: as §1
# [8] = compound: NC1(c2ccc(-c3nc4ccn5c(=O)[nH]nc5c4cc3-c3ccccc3)cc2)CCC1
# Outline: as §1
# tozasertib = compound: Cc1cc(Nc2cc(N3CCN(C)CC3)nc(Sc3ccc(NC(=O)C4CC4)cc3)n2)n[nH]1 [tozasertib]
# Outline: as §1
# UniProt Q8IZP0, sequence (Q8IZP0 whole entry, looked up): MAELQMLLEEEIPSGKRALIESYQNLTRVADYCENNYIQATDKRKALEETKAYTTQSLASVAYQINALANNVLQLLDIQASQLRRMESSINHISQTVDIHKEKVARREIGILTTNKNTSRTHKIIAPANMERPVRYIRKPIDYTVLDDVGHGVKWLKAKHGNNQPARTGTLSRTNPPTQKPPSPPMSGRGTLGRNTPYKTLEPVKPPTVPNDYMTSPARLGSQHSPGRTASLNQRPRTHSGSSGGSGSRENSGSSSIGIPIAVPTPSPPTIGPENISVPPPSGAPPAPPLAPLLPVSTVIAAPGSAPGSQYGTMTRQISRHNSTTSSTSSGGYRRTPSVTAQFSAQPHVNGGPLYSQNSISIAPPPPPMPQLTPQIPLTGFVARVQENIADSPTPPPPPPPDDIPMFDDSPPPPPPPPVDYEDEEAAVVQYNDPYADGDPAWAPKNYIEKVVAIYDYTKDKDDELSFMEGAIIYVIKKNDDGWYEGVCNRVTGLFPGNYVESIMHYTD
# UniProt Q8N8A2, sequence (Q8N8A2 whole entry, looked up): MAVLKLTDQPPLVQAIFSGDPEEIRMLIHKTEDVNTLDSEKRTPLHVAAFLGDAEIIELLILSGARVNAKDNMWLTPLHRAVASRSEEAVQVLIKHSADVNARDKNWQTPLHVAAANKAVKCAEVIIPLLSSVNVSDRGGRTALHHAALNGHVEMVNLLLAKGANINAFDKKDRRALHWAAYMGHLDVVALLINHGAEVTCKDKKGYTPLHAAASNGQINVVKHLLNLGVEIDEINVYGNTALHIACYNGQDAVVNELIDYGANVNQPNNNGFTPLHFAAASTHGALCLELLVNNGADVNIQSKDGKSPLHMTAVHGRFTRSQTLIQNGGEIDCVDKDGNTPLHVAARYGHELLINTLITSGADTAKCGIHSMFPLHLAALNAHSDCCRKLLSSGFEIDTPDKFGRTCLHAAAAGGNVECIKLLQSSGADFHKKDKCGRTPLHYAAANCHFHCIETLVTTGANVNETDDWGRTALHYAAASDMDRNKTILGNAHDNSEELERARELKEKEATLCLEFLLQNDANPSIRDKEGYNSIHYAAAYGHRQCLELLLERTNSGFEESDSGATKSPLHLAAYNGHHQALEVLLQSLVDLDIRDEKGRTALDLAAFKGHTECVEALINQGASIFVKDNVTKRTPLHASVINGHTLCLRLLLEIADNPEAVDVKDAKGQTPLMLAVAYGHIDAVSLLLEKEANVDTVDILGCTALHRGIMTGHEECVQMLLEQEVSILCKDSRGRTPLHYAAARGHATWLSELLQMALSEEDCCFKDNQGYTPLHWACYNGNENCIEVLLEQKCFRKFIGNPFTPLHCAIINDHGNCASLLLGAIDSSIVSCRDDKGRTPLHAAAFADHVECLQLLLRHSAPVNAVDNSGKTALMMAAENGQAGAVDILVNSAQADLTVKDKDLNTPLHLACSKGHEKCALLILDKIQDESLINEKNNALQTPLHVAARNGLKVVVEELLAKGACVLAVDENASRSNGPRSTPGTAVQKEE
# UniProt P35611, sequence (P35611 whole entry, looked up): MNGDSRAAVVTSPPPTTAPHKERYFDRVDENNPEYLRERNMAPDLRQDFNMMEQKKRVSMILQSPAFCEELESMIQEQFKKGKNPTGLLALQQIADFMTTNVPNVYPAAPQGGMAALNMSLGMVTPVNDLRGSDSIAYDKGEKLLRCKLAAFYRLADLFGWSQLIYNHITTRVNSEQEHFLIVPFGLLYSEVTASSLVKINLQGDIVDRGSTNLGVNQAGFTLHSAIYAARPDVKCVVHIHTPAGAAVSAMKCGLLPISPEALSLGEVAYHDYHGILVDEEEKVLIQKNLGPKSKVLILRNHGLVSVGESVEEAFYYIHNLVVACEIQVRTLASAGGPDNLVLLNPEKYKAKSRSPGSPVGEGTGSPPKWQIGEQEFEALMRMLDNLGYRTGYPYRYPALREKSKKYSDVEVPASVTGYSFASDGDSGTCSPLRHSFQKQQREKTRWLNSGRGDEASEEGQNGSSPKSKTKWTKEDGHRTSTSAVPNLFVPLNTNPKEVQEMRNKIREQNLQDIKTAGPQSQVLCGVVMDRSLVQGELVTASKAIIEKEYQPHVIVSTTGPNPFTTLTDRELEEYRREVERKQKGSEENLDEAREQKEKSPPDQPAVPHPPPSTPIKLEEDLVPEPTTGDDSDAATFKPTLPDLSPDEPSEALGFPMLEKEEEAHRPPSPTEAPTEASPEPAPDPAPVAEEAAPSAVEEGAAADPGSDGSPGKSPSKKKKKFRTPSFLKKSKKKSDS
# UniProt Q3SXY8, sequence (Q3SXY8 whole entry, looked up): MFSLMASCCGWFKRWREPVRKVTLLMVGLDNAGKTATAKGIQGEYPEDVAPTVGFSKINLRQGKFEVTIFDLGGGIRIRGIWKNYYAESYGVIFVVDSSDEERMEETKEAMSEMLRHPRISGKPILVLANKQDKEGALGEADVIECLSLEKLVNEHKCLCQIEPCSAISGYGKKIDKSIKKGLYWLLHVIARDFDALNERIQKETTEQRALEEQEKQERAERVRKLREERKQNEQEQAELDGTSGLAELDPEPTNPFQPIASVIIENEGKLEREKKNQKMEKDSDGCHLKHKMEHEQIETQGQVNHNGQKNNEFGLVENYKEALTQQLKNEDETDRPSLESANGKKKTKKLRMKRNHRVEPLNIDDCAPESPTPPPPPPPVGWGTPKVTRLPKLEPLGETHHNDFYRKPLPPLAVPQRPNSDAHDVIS
# UniProt Q04771, sequence (Q04771 whole entry, looked up): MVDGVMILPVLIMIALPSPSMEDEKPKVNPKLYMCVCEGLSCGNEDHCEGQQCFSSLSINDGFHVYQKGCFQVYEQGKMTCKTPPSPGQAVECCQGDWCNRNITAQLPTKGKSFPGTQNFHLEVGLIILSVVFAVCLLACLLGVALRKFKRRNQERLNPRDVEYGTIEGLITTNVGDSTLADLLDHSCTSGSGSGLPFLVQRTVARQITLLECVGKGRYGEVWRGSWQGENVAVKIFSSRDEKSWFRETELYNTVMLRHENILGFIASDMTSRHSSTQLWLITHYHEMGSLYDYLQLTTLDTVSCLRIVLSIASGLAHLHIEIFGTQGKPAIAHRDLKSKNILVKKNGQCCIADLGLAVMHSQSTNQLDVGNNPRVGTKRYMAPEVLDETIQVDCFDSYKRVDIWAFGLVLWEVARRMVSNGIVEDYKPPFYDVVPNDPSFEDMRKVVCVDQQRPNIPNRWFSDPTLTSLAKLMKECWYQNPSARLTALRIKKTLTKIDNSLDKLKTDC
# UniProt Q13155, sequence (Q13155 whole entry, looked up): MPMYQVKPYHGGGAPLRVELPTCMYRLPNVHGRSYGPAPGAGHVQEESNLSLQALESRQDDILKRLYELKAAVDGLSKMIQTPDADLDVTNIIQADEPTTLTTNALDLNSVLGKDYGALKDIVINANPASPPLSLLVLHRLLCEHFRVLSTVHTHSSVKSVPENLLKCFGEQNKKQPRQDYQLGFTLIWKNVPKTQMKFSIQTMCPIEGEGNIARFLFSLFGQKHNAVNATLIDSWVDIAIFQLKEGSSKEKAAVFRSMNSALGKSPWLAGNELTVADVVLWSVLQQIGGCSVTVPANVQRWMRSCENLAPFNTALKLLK
# UniProt Q9BXX2, sequence (Q9BXX2 whole entry, looked up): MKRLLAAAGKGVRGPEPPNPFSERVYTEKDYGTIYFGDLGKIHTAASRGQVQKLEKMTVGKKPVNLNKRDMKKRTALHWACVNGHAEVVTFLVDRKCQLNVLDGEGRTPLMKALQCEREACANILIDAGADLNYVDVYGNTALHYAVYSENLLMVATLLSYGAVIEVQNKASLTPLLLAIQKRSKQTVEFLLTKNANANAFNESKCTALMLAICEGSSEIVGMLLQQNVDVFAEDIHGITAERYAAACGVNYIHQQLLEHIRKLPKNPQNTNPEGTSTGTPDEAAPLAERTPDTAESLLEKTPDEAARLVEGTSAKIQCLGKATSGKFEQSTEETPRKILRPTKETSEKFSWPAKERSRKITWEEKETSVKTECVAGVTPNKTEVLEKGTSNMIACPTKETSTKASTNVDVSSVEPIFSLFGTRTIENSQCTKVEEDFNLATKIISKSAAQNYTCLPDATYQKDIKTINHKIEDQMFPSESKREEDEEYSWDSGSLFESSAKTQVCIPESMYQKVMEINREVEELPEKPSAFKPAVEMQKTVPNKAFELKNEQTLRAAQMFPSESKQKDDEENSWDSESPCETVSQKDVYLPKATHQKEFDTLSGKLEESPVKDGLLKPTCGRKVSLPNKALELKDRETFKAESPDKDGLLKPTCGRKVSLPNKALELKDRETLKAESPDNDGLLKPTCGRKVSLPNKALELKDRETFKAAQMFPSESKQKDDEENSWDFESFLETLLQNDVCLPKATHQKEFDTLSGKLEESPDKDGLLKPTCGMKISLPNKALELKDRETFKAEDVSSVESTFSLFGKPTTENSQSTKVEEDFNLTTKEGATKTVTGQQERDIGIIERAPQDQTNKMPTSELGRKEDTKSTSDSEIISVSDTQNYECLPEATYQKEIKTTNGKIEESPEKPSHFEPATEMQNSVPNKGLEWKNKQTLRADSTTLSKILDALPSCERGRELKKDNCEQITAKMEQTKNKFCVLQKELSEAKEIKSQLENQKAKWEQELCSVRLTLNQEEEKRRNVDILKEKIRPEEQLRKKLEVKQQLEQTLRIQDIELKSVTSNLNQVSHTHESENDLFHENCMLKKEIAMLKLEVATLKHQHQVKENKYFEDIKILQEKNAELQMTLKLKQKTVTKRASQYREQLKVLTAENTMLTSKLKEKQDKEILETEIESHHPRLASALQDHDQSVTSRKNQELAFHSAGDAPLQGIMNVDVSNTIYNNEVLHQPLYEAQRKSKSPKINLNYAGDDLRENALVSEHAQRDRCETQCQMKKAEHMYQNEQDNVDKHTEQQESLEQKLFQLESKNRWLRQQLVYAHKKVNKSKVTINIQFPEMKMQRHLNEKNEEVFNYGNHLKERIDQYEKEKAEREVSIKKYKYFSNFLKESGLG
Target,log2 fold change (lapatinib),log2 fold change (pictilisib),log2 fold change (crizotinib),log2 fold change [1],log2 fold change (duvelisib),log2 fold change (gandotinib),log2 fold change (doramapimod),log2 fold change (bafetinib),log2 fold change [2],log2 fold change (nilotinib),log2 fold change [3],log2 fold change (dasatinib),log2 fold change [4],log2 fold change [5],log2 fold change (quisinostat),log2 fold change (tipifarnib),log2 fold change [6],log2 fold change [7],log2 fold change [8],log2 fold change (tozasertib)
ANXA13 isoform 2 (UniProt P27216),-0.111,-0.03,0.011,0.057,-0.116,0.545 (active),0.038,-0.195,0.284,-0.001,0.005,0.007,-0.079,0.104,-0.022,0.123,0.023,0.032,0.078,
ANKRD44 isoform 2 (UniProt Q8N8A2),-0.004,0.046,,-1.57 (active),,0.465,,-0.405,0.766 (active),-0.19,-0.03,,-0.216,,,0,,-0.019,0.025,0.12
ALDH3A1 (UniProt P30838),-0.002,,-0.134,-0.721,-0.061,0.569,0.015,,0.586,,,1.35 (active),,-0.024,-0.381,,-0.065,0.055,-0.018,
ALG3 (UniProt Q92685),-0.069,0.031,-0.057,-0.15,-0.104,0,0.037,-0.061,0.261,,,-0.049,,0.068,0.077,,-0.017,0.092,-0.036,-0.04
ALKBH7 (UniProt Q9BT30),,,-0.049,0.289,0.091,0.08,-0.062,,0.187,-0.039,-0.04,-0.017,-0.452,-0.226,0.006,0.107,0.044,,-0.099,-0.045
AP3D1 isoform 2 (UniProt O14617),0.084,,,0.19,,-0.429,,,-0.084,-0.287,0.035,,0.376,,,-0.132,,0.034,-0.121,
ADD1 isoform 4 (UniProt P35611),-0.006,-0.168,,-0.745 (active),0.029,0.556,,0.097,0.563,,,-0.017,,-0.075,,,,-0.109,-0.274,-0.044
"ACAT1, A0A5F9ZHJ0",,,,-0.151,,-0.075,,,0.208,-0.176,0.063,,0.024,,,0.07,,,,
ANP32E isoform 3 (UniProt Q9BTT0),,-0.012,,-0.843 (active),,0.213,,-0.14,0.439,,,,,,,,,,,0.165
ANKRD30B (UniProt Q9BXX2),-0.049,-0.068,,-0.558 (active),0.087,0.337,,-0.163,0.397,0.061,-0.076,-0.061,0.072,-0.015,,-0.065,,0.059,-0.051,-0.005
"ADK, A0A5F9ZH76",-0.013,-0.074,,,,,,0.147,,-0.267,0.089,,0.065,,,0.487,,-0.083,,
ARL13B (UniProt Q3SXY8),0.016,-0.074,-0.075,0.4 (active),0.014,-0.23,-0.068,0.025,-0.217,,,0,,-0.012,-0.313,,0.095,0.131,0.013,
ANKRD40 (UniProt Q6AI12),,-0.116,-0.022,-0.018,-0.171,-0.032,-0.027,-0.149,-0.067,-0.04,-0.115,0.197,0.071,-0.064,-0.161,0.137,-0.001,,-0.119,0.249
ADAM17 (UniProt P78536),,0.032,0.051,0.008,0.024,0.054,-0.06,0.019,0.099,-0.093,-0.151,-0.032,0.021,0.054,0.01,0.039,0.002,,-0.012,-0.015
ANXA2 (UniProt H0YL33),0.026,-0.028,-0.048,0.284,0.044,-0.163,0.017,0.031,-0.054,-0.153,0.008,-0.069,0.074,0.022,0.134,0.199,-0.196,-0.078,0.089,
ACACB (UniProt O00763),-0.032,-0.029,-0.103,-0.113,0.032,0.021,0.054,-0.113,0.165,-0.001,-0.042,-0.021,-0.052,0.05,-0.061,0.048,0.062,-0.001,-0.018,0.072
APOB (UniProt P04114),0.054,0.004,-0.003,-0.182,0.104,0.084,0.024,-0.091,0.06,-0.002,0.022,-0.096,-0.017,-0.038,-0.092,0.033,0.013,-0.035,0.008,0.015
AIMP2 isoform 2 (UniProt Q13155),-0.058,-0.148,-0.036,,,,-0.019,-0.082,,,,,,,-0.106,,0.067,0.017,,
ABI1 isoform 6 (UniProt Q8IZP0),0.007,,,,,,,,,,,,,,,,,0.113,,-0.061
ACVR1 (UniProt Q04771),,0.006,,0.103,-0.015,0.643,,0.007,-0.294,-0.11,0.013,0.258,0.476,-0.046,,-0.309,,,,
ACLY isoform 2 (UniProt P53396),0.012,-0.03,0.078,-0.423 (active),,0.323,-0.119,0.004,0.277,0.08,0.038,,0.191,,0.162,0.02,-0.027,-0.062,,0.055
ALG13 isoform 2 (UniProt Q9NP73),,,,0.054,,-0.088,,,0.106,0.142,-0.082,,-0.066,,,0.371,,,,
ALDH18A1 isoform 2 (UniProt P54886),,,0.127,,0.088,,-0.134,,,,,0.089,,0.181,0.397,,-0.093,,,

# Reference: the supplement of paper PMC10849652
